# Laboratory results reported in publication PMC5540273 (PLoS ONE, 2017).
# Tested on: T1, MRCKB
# T1 construct: gene CDC42BPB
# Details: concentration: 1 μM, replicates: in singlicate; n = 1
# 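Also: KINOMEscan kinase panel screen.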
row,SMILES,%Inh [%]
1,CC(=O)c1c(C)c2cnc(Nc3ccc(N4CCNCC4)cn3)nc2n(C2CCCC2)c1=O,35
2,CS(=O)(=O)Cc1ccc(Nc2nccc(-c3c(-c4cccc(NC(=O)C5CCCCC5)c4)nn4ncccc34)n2)cc1 [GSK350559],0
3,Cc1ccc(NC(=O)Nc2ccccc2)cc1-c1ccc(C(=O)Nc2ccncc2)cc1 [GSK1398471],24
4,NS(=O)(=O)c1cccc(N/C=C2\C(=O)Nc3ccc(S(=O)(=O)Cc4c(Cl)cccc4Cl)cc32)c1 [GSK398099],0
5,COc1ccc2cc(-c3nc(-c4ccccc4C(C)C)[nH]c3-c3ccncc3)ccc2c1 [SB-660566],1
6,O=C(Nc1n[nH]c2cc(-c3ccsc3)ccc12)C1CC1 [SB-732932],0
7,COc1cccc(CNC(=O)NC2CCN(c3ccnc(Nc4ccc(F)cc4)n3)C2)c1 (centres unmarked) [GSK1379723],8
8,Cc1cnc(N)c(/C=C/c2cncc(C(=O)NCCc3ccc(Cl)cc3Cl)c2)c1.Cl [GSK190937],2
